These results are taken from PubChem BioAssay (NCATS).

Inconclusive results are not listed. Where a call stands in place of a potency, no number is given. The source made the active and inactive calls. Calls come from the whole dose curve; as a rule, active = well fitted cell-killing curve with a large enough effect; inconclusive = small, poorly fitted or top-dose-only effect, or effect the other way; inactive = flat fitted curve, though single readings scatter.
Potency is the fitted concentration of half-maximal effect.

This assay in a line: MultiTox-Fluor Cytotoxicity Assay - LYMP1-001 - Dead Cells (AID 946).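 Note: cells exposed to compound for 16 h.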 To be noted: LYMP1-001 lymphoblastoid cells, dead-cell protease fluorescence; series mostly up to 92.2 µM. The text has this: NIH Chemical Genomics Center [NCGC]
NIH Molecular Libraries Screening Centers Network [MLSCN]
National Institutes of Environmental Health Sciences [NIEHS]
National Toxicology Program [NTP]
We have developed a 1536-well cell-based assay for quantitative high throughput screening (qHTS) against a number of cell lines to determine in vitro cytotoxicity of small molecules. This particular assay uses a human lymphoblastoid cell line (LYMP1-001) purchased from Coriell Institute for Medical Research.
NCGC Assay Protocol Summary:
The MultiTox-Fluor Cytotoxicity Assay (Promega) is a homogeneous method to simultaneously measure the relative number of live and dead cells in culture by detecting changes in cell membrane integrity. There are two fluorogenic peptide substrates in the assay reagent. Viable cells are determined when the cell-permeant substrate (GF-AFC) enters the cell and is cleaved by protease from live cells resulting in liberated fluorophore. This live-cell protease activity restricted to viable cells is proportional to cell number. The dead cells are determined by using fluorogenic cell-impermeant peptide substrate (bis-AAF-R110) which cleaved by dead cell proteases leaking from damaged cell membrane.
Using the MultiTox-Fluor Cytotoxicity Assay, the relative number of dead cells was measured in the lymphoblastoid cell line with complete culture medium following compound treatment for 16 hours. The assay was performed in opaque black Kalypsys 1536-well plates. In the screen, tetraoctylammonium bromide was used as positive control. Library compounds were measured for their ability to cause acute toxicity in the cell line, as reflected by an increase in dead cell protease activity, in a concentration-dependent manner. Data were normalized to the controls for basal activity (DMSO only) and 100% stimulation (15 uM tetraoctylammonium bromide). AC50 values were determined from concentration-response data modeled with the standard Hill equation.
qHTS protocol for MultiTox-Fluor Cytotoxicity assay
[Step] [Parameter] [Value] [Description]
1. Reagent; 5 uL; 2500 lymphoblastoid cells/well
2. Time; 5 hr; 37 C incubation
4. Controls; 23 nL; Tetraoctylammonium bromide 6.4pM to 92 uM
5. Time; 16 hr; 37 C incubation
6. Reagent; 5 uL; MuliTox-Fluor Assay reagent
7. Time; 60 min; Room Temperature
8. Detection; dead-cell fluorescence (Ex/Em=485/520); EnVision plate reader
Keywords: cytotoxicity, lymphoblastoid cell line, fluorescence, NTPHTS, NTPHTS_NCGC, NIEHS, EPA, DSSTox, MLSMR, MLSCN, NIH Roadmap, qHTS, NCGC
In the case of `[Cd+2].[Cl-].[Cl-]`, the Potency result is “inactive”.

On to `O=C(CCl)c1ccccc1`, for which the Potency is 50.1 µM (active).

As to `Oc1c(Br)c(Br)c(Br)c(Br)c1Br`, the Potency result is “inactive”.

With `CC(=O)[O-].CC(=O)[O-].O.O.[Cd+2]`, the Potency result is “inactive”.

Regarding `O=C1C2(Cl)C3(Cl)C4(Cl)C(Cl)(Cl)C5(Cl)C3(Cl)C1(Cl)C5(Cl)C24Cl` (configuration not stated), the Potency was 31.6 µM (active).

As to `C=CC(=O)OCC(CO)(COC(=O)C=C)COC(=O)C=C`, the Potency was 7.94 µM (active).

For `N#CC(Cl)Cl`, the Potency result was “inactive”.

Take `CCCCCCCCn1sccc1=O`: the Potency is 12.6 µM (active).

For the compound `c1ccc2cc3c(cc2c1)-c1cccc2cccc-3c12`, the Potency result was “inactive”.

`O=Nc1ccc(Nc2ccccc2)cc1`: the Potency was 5.01 µM (active).

Consider `ClC1=C(Cl)C2(Cl)C3C(Cl)C(Cl)CC3C1(Cl)C2(Cl)Cl` (configuration not stated), for which the Potency result is “inactive”.

Consider `COP(=O)(OC)O/C(=C\Cl)c1cc(Cl)c(Cl)cc1Cl`, for which the Potency result is “inactive”.

For `O=[N+]([O-])c1cc(C(F)(F)F)cc([N+](=O)[O-])c1Cl`, the Potency result is “inactive”.

Take `FC(F)(F)c1ccc(Cl)cc1`: the Potency entry is “inactive”.

With `OC(c1ccc(Cl)cc1)(c1ccc(Cl)cc1)C(Cl)(Cl)Cl`, the Potency entry was “inactive”.

As for `C#CCO`, the Potency entry was “inactive”.

As for `O=[N+]([O-])C(Br)Br`, the Potency entry was “inactive”.

Consider `C(=NC1CCCCC1)=NC1CCCCC1`, for which the Potency entry is “inactive”.

Consider `O=C(O)C1C(C(=O)O)C2(Cl)C(Cl)=C(Cl)C1(Cl)C2(Cl)Cl` (configuration not stated), for which the Potency result was “inactive”.

As to `N#CSCSC#N`, the Potency is 25.1 µM (active).

`CC/C(=C(\c1ccccc1)c1ccc(OCCN(C)C)cc1)c1ccc(O)cc1`: the Potency was 50.1 µM (active).

Regarding `Nc1ccccc1C(=O)OCCc1ccccc1`, the Potency entry is “inactive”.
